Test systems include RPMI-8226 leukemia; OVCAR-8 ovarian; OVCAR-5 ovarian; OVCAR-4 ovarian; SK-OV-3 ovarian; IGROV1 ovarian; OVCAR-3 ovarian; HS 578T breast; NCI/ADR-RES ovarian.
Assay in all cases: NCI-60 one-dose screen, 48 h (100 = growth as untreated, 0 = no growth, -100 = all killed)
The test system of the next experiment is SR leukemia. The following applies: 10 µM unless noted.

SMILES strings stand for the structures. Values joined by “and” are separate entries in the source; they are usually repeats but may differ in a detail not shown here. Identical values can stand only once. Compounds without any hit were thinned out: in the full panel of roughly 83,000, 20% have a hit.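 Cells were grown in 96-well plates and exposed to the test compound at a single concentration for 48 hours; results are reported as percent growth, with values below 10 considered active.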 Active and inactive are the calls of the source. Where a SMILES comes first, the peptide text is derived from it. [ ]: non-standard residue; d: D form. ξ: configuration not given here. ξV = CC(C)C(N)C(=O)O

Regarding `CC(=O)Nc1cc(C)ccc1C`, the growth is 98.8% (inactive) in the experiment on SR leukemia; 117% (inactive) in the experiment with RPMI-8226 leukemia (10 µM); 104% (inactive) in the experiment with OVCAR-8 ovarian (10 µM); 102% (inactive) in the experiment with OVCAR-5 ovarian (10 µM); 104% (inactive) in the experiment on OVCAR-4 ovarian (10 µM); 102% (inactive) with SK-OV-3 ovarian (10 µM). Also, the growth in the experiment with IGROV1 ovarian (10 µM) is 108% (inactive); with OVCAR-3 ovarian (10 µM), 102% (inactive); in the experiment with HS 578T breast (10 µM) it was 90.4% (inactive); in the experiment with NCI/ADR-RES ovarian (10 µM) it was 103% (inactive).
Regarding `OCC1OC(n2cnc3c(=S)nc[nH]c32)C(O)C1O` (centres undefined), the growth is 112% (inactive) and 37.9% (inactive) in the experiment with SR leukemia; 108% (inactive) and 31.6% (inactive) with RPMI-8226 leukemia (10 µM); 47.3% (inactive) in the experiment on OVCAR-8 ovarian (10 µM); 57% (inactive) and 85.1% (inactive) in the experiment on OVCAR-5 ovarian (10 µM); 91.5% (inactive) and 46.9% (inactive) in the experiment on OVCAR-4 ovarian (10 µM); 113% (inactive) with SK-OV-3 ovarian (10 µM). In addition, the growth was 85.4% (inactive) with IGROV1 ovarian (10 µM); 113% (inactive) and 47% (inactive) in the experiment on OVCAR-3 ovarian (10 µM); 89.5% (inactive) and 62.7% (inactive) in the experiment with HS 578T breast (10 µM); 102% (inactive) and 46.5% (inactive) in the experiment with NCI/ADR-RES ovarian (10 µM).
For `O=C(Nc1ccc(C(=O)O)c(O)c1)c1ccccc1`, the growth in the experiment with SR leukemia was 113% (inactive) and 122% (inactive); in the experiment on RPMI-8226 leukemia (10 µM) it was 132% (inactive) and 105% (inactive); with OVCAR-8 ovarian (10 µM) it was 97.7% (inactive) and 99.8% (inactive); with OVCAR-5 ovarian (10 µM), 93.8% (inactive) and 100% (inactive); with OVCAR-4 ovarian (10 µM), 108% (inactive) and 112% (inactive); in the experiment on SK-OV-3 ovarian (10 µM), 100% (inactive) and 108% (inactive). In addition, the growth in the experiment with IGROV1 ovarian (10 µM) was 100% (inactive) and 103% (inactive); with OVCAR-3 ovarian (10 µM) it was 115% (inactive) and 125% (inactive); with HS 578T breast (10 µM) it was 130% (inactive) and 119% (inactive); in the experiment with NCI/ADR-RES ovarian (10 µM), 84.2% (inactive) and 100% (inactive).
Take `CC(C)(C)CC(C)(C)c1ccc(OCCO)cc1`: the growth was 85.5% (inactive) in the experiment on SR leukemia; 124% (inactive) in the experiment with RPMI-8226 leukemia (10 µM); 108% (inactive) in the experiment on OVCAR-8 ovarian (10 µM); 111% (inactive) in the experiment with OVCAR-5 ovarian (10 µM); 124% (inactive) in the experiment on OVCAR-4 ovarian (10 µM); 116% (inactive) with SK-OV-3 ovarian (10 µM). In addition, the growth with IGROV1 ovarian (10 µM) was 108% (inactive); with OVCAR-3 ovarian (10 µM), 116% (inactive); in the experiment with HS 578T breast (10 µM), 94.6% (inactive); with NCI/ADR-RES ovarian (10 µM), 105% (inactive).
Take `Clc1cc(Cl)c(Cl)nn1`: the growth was 72% (inactive) in the experiment with SR leukemia; 75.6% (inactive) in the experiment with RPMI-8226 leukemia (10 µM); 94.1% (inactive) with OVCAR-8 ovarian (10 µM); 115% (inactive) in the experiment with OVCAR-5 ovarian (10 µM); 109% (inactive) in the experiment on OVCAR-4 ovarian (10 µM); 95.2% (inactive) in the experiment with SK-OV-3 ovarian (10 µM). The growth was 107% (inactive) with IGROV1 ovarian (10 µM), 114% (inactive) with OVCAR-3 ovarian (10 µM), 101% (inactive) in the experiment with HS 578T breast (10 µM) and 107% (inactive) in the experiment with NCI/ADR-RES ovarian (10 µM).
Turning to `CC(C)C(NC(=O)CN)C(=O)O` (centres undefined) (H-Gly-[ξV]-OH), the growth in the experiment with SR leukemia is 57% (inactive); in the experiment on RPMI-8226 leukemia (10 µM), 109% (inactive) and 107% (inactive); in the experiment with OVCAR-8 ovarian (10 µM), 101% (inactive) and 110% (inactive); in the experiment on OVCAR-5 ovarian (10 µM) it was 103% (inactive) and 99.9% (inactive); with OVCAR-4 ovarian (10 µM), 105% (inactive) and 102% (inactive); in the experiment with SK-OV-3 ovarian (10 µM) it was 106% (inactive) and 101% (inactive). Further, the growth in the experiment with IGROV1 ovarian (10 µM) was 109% (inactive) and 108% (inactive); in the experiment with OVCAR-3 ovarian (10 µM) it was 112% (inactive); in the experiment with HS 578T breast (10 µM), 111% (inactive) and 91.9% (inactive); in the experiment with NCI/ADR-RES ovarian (10 µM) it was 105% (inactive) and 111% (inactive).
Regarding `O=C(O)COc1ccc(OCC(=O)O)cc1`, the growth in the experiment on SR leukemia is 10.3% (inactive); in the experiment with RPMI-8226 leukemia (10 µM), -15.6% (active); in the experiment on OVCAR-8 ovarian (10 µM), 13% (inactive); with OVCAR-5 ovarian (10 µM), 11% (inactive); in the experiment on OVCAR-4 ovarian (10 µM), 21.4% (inactive); in the experiment on SK-OV-3 ovarian (10 µM) it was 11.4% (inactive). For the same compound, the growth was 27.4% (inactive) in the experiment with IGROV1 ovarian (10 µM), 16.7% (inactive) in the experiment on OVCAR-3 ovarian (10 µM), 20.9% (inactive) with HS 578T breast (10 µM) and 83.3% (inactive) in the experiment with NCI/ADR-RES ovarian (10 µM).
For the compound `Nc1c2ccccc2nc2ccccc12`, the growth in the experiment on SR leukemia is 0.28% (active) and 18.5% (inactive) and 24.2% (inactive); in the experiment with RPMI-8226 leukemia (10 µM) it was 43.6% (inactive) and -28.8% (active) and 43.7% (inactive); in the experiment with OVCAR-8 ovarian (10 µM) it was -30.4% (active) and 38.1% (inactive) and 29.2% (inactive); with OVCAR-5 ovarian (10 µM) it was 78.4% (inactive) and 55.4% (inactive); with OVCAR-4 ovarian (10 µM) it was 4.83% (active) and 33.8% (inactive) and 56.2% (inactive); in the experiment on SK-OV-3 ovarian (10 µM), 18.9% (inactive) and 40% (inactive) and 34.1% (inactive). The growth was 13.6% (inactive) and -40.3% (active) and 32.2% (inactive) with IGROV1 ovarian (10 µM); 3.88% (active) and 52.9% (inactive) in the experiment with OVCAR-3 ovarian (10 µM); 44.9% (inactive) and 27.5% (inactive) and 82.2% (inactive) in the experiment with HS 578T breast (10 µM); 7.27% (active) and 43.1% (inactive) and 37% (inactive) in the experiment on NCI/ADR-RES ovarian (10 µM).
With `OCC(O)C(O)C(O)C(/C=N/Nc1ccccc1)=N/Nc1ccccc1` (centres undefined), the growth with SR leukemia is 58.8% (inactive); in the experiment with RPMI-8226 leukemia (10 µM), 92.2% (inactive); in the experiment with OVCAR-8 ovarian (10 µM) it was 92.6% (inactive); in the experiment with OVCAR-5 ovarian (10 µM) it was 82.3% (inactive); with OVCAR-4 ovarian (10 µM) it was 93.1% (inactive); in the experiment with SK-OV-3 ovarian (10 µM), 99.5% (inactive). The growth in the experiment on IGROV1 ovarian (10 µM) was 83.4% (inactive); in the experiment on OVCAR-3 ovarian (10 µM), 90.4% (inactive); in the experiment on HS 578T breast (10 µM), 79.7% (inactive); in the experiment on NCI/ADR-RES ovarian (10 µM), 79.8% (inactive).
Consider `CCC(C)(C)c1cc(O)c(C(C)(C)CC)cc1O`, for which the growth was 45.1% (inactive) in the experiment on SR leukemia; 22.3% (inactive) in the experiment with RPMI-8226 leukemia (10 µM); 65.9% (inactive) in the experiment on OVCAR-8 ovarian (10 µM); 49.2% (inactive) in the experiment on OVCAR-5 ovarian (10 µM); 28% (inactive) with OVCAR-4 ovarian (10 µM); 57.2% (inactive) with SK-OV-3 ovarian (10 µM). Also, the growth in the experiment with IGROV1 ovarian (10 µM) is 64.8% (inactive); in the experiment with OVCAR-3 ovarian (10 µM) it was 37.2% (inactive); in the experiment on HS 578T breast (10 µM) it was 31.9% (inactive); with NCI/ADR-RES ovarian (10 µM), 39.2% (inactive).
As to `O=c1ccn(C2CC(O)C(COC(c3ccccc3)(c3ccccc3)c3ccccc3)O2)c(=O)[nH]1` (centres undefined), the growth in the experiment on SR leukemia was 33.2% [100 µM] (inactive); with RPMI-8226 leukemia (10 µM), 95.8% (inactive); with RPMI-8226 leukemia (100 µM), 40.2% (inactive); in the experiment on OVCAR-8 ovarian (10 µM), 80.7% (inactive); in the experiment with OVCAR-8 ovarian (100 µM), 44.9% (inactive); with OVCAR-5 ovarian (10 µM), 101% (inactive). Besides, the growth is 73.7% (inactive) in the experiment on OVCAR-5 ovarian (100 µM); 94.5% (inactive) in the experiment on OVCAR-4 ovarian (10 µM); 38.5% (inactive) in the experiment on OVCAR-4 ovarian (100 µM); 99.8% (inactive) in the experiment on SK-OV-3 ovarian (10 µM); 94.9% (inactive) in the experiment with SK-OV-3 ovarian (100 µM); 99.2% (inactive) in the experiment on IGROV1 ovarian (10 µM). Moreover, the growth in the experiment on IGROV1 ovarian (100 µM) was 58.1% (inactive); with OVCAR-3 ovarian (10 µM) it was 102% (inactive); in the experiment on OVCAR-3 ovarian (100 µM) it was 47.8% (inactive); with HS 578T breast (10 µM) it was 89.3% (inactive); in the experiment on HS 578T breast (100 µM), 55.7% (inactive); in the experiment with NCI/ADR-RES ovarian (10 µM) it was 85% (inactive). For the same compound, in the experiment on NCI/ADR-RES ovarian (100 µM), the growth was 44.3% (inactive).

These data come from PubChem BioAssay (NCI).
